What all share (settings): Compound concentration 20.0 uM, Protein concentration 2.0 uM, Result type QC Liability
In assay [1] the target is Tyrosine-protein kinase ABL1 (Homo sapiens) (UniProt P00519).
Assay [2] addresses Cyclin-dependent kinase 2 (Homo sapiens) (UniProt P24941).
Assay [3] addresses Casein kinase I isoform delta (Homo sapiens) (UniProt P48730).
In assay [4] the target is Glycogen synthase kinase-3 beta (Homo sapiens) (UniProt P49841).
In assay [5] the target is Mitogen-activated protein kinase 1 (Homo sapiens) (UniProt P28482).
Sequence of Mitogen-activated protein kinase 1 (Homo sapiens) (P28482 whole entry): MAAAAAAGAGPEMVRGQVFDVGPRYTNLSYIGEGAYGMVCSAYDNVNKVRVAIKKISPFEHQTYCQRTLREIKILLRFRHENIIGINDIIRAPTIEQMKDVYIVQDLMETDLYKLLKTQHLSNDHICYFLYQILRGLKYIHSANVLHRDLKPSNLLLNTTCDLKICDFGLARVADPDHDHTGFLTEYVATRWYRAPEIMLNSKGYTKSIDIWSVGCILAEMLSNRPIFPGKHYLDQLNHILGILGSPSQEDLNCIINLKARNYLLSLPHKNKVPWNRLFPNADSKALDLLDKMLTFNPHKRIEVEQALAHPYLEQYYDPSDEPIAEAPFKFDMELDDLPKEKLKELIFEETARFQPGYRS
For assay [6], the target named is T1, Aurora kinase A (Homo sapiens) (UniProt O14965).
T1 sequence (whole entry): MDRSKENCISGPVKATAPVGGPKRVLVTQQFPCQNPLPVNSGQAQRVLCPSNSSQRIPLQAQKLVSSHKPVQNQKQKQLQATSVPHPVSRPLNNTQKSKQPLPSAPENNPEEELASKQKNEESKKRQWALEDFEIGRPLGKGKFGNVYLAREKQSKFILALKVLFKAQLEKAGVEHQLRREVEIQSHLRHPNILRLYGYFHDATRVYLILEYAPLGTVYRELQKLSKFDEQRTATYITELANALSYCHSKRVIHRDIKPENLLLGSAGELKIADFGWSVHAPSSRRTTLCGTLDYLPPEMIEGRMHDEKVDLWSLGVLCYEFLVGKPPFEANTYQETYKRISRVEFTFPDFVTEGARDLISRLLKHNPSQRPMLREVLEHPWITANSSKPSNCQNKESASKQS

Assay [7] deals with T2, Transcription intermediary factor 1-alpha (Homo sapiens) (UniProt O15164).
T2 sequence (whole entry): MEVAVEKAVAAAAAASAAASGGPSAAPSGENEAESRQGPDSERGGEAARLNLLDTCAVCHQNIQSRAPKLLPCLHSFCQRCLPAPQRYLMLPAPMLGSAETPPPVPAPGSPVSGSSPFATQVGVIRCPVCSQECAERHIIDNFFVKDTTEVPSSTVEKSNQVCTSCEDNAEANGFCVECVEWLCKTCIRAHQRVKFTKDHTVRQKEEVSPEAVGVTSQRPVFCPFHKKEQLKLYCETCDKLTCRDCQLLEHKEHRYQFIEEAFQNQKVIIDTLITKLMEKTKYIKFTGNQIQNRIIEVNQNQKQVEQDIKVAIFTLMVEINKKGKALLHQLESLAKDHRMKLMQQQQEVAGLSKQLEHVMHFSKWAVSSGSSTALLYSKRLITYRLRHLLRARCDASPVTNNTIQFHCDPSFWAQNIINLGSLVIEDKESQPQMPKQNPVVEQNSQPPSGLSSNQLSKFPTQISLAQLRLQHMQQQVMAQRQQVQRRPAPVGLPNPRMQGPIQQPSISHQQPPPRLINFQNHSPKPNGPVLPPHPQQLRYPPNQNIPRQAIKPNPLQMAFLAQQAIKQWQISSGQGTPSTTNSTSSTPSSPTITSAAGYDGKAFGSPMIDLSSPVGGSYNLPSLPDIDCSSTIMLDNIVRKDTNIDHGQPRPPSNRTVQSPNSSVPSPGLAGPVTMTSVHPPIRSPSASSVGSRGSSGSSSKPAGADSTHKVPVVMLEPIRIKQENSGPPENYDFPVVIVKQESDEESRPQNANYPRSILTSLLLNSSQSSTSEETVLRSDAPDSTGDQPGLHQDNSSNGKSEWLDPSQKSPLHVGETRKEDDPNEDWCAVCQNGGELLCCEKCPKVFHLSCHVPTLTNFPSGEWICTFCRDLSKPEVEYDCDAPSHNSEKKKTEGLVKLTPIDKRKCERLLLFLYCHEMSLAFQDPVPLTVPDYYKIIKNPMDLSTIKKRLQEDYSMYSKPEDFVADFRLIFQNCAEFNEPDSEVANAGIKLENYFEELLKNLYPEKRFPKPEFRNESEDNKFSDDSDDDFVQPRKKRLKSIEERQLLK

This passage reports ΔTm results from ChEMBL document CHEMBL5308504, “Tm Shift (DSF) assay results for EUbOPEN Chemogenomics Library” (2023).

Sequence of Casein kinase I isoform delta (Homo sapiens) (P48730 whole entry, looked up, canonical isoform): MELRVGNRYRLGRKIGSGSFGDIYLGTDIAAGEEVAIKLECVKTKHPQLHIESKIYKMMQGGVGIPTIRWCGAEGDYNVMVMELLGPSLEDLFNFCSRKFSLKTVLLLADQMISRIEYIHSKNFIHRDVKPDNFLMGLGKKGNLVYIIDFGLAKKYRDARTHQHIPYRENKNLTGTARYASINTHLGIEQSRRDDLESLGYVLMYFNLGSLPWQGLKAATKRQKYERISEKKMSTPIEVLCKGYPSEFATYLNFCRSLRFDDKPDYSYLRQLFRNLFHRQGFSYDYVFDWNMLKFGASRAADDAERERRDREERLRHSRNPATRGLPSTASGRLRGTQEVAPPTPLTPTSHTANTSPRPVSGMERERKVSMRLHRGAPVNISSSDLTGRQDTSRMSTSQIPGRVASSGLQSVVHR
Sequence of Tyrosine-protein kinase ABL1 (Homo sapiens) (P00519 whole entry): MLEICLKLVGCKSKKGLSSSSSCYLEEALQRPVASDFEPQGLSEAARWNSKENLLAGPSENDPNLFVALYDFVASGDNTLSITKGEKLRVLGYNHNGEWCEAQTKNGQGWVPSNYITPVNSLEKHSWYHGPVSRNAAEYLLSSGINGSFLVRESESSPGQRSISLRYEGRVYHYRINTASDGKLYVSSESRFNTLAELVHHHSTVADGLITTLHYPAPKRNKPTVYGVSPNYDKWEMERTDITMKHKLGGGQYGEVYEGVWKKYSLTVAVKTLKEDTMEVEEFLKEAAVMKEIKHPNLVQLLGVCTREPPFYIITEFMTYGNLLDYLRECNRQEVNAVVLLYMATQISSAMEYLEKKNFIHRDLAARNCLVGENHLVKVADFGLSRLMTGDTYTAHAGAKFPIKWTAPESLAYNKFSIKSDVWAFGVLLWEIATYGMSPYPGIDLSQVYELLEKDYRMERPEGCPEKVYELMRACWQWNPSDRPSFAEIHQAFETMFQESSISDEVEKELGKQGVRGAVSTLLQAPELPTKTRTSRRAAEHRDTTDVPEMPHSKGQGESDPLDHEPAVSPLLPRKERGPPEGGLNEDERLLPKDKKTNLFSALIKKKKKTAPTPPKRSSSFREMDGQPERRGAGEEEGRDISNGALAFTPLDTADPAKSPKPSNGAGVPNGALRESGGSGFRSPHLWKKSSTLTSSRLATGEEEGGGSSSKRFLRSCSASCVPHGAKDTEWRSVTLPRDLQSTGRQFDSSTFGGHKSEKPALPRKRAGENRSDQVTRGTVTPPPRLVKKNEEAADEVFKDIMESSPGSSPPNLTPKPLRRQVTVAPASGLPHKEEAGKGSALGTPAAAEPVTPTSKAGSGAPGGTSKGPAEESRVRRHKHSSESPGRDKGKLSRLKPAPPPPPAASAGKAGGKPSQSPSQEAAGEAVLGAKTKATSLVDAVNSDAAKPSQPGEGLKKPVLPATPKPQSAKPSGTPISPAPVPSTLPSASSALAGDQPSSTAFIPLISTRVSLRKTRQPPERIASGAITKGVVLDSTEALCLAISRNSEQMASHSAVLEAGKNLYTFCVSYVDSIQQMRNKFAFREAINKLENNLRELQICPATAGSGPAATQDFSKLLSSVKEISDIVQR
Sequence of Glycogen synthase kinase-3 beta (Homo sapiens) (P49841 whole entry, looked up): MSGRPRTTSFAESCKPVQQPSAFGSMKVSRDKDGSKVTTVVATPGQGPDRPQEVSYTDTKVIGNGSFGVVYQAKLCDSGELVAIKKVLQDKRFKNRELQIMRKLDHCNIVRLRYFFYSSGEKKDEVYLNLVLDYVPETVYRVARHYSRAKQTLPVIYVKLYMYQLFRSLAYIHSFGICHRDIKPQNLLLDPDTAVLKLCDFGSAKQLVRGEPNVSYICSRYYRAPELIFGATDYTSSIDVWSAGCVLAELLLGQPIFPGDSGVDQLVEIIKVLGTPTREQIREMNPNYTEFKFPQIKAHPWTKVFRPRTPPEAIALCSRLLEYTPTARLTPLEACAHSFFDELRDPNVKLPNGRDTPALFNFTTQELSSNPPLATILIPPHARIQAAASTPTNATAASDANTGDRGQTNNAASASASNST

Consider `CC[C@H]1[C@@H](O)[C@@H]2[C@H](CC[C@]3(C)[C@@H]([C@H](C)CCC(=O)O)CC[C@@H]23)[C@@]2(C)CC[C@@H](O)C[C@@H]12`, for which the ΔTm was -0.12 °C in assay [1]; -0.27 °C in assay [2]; 0.56 °C in assay [3]; -0.92 °C in assay [4]; -0.09 °C in assay [5]; -1.71 °C in assay [6]. Besides, the ΔTm in assay [7] is -1.62 °C.
Turning to `CN1CCN(C(=O)Cc2ccc(N/C(=C3\C(=O)Nc4cc(Cl)ccc43)c3ccccc3)cc2)CC1`, the ΔTm in assay [1] is 8.52 °C; in assay [2], 1.7 °C; in assay [3], 1.29 °C; in assay [4], 6.21 °C; in assay [5], -0.19 °C; in assay [6], 1.19 °C. Also, in assay [7], the ΔTm is -2.36 °C.
With `CO[C@H](C)CN1CC[C@]2(C)c3cccc(O)c3C[C@H]1C2(C)C`, the ΔTm was 0.1 °C in assay [1]; 0.52 °C in assay [2]; 0.27 °C in assay [3]; -0.29 °C in assay [4]; -0.17 °C in assay [5]; -0.21 °C in assay [6]. Besides, in assay [7], the ΔTm came out at 0.19 °C.
`COc1nc2ccc([C@@](O)(c3ccc(Cl)cc3)c3cncn3C)cc2c(Cl)c1Cc1ccc(-n2cccn2)cc1`: the ΔTm is -0.22 °C in assay [1]; -0.1 °C in assay [2]; -0.84 °C in assay [3]; -1.9 °C in assay [4]; -0.39 °C in assay [5]; -0.59 °C in assay [6]. Also, the ΔTm in assay [7] was -0.54 °C.
Consider `Cn1ncc(-c2nc(N[C@H]3CC[C@H](N)CC3)ncc2Cl)c1CC1CC1`, for which the ΔTm was found to be 0.41 °C in assay [1]; 12.7 °C in assay [2]; 9.79 °C in assay [3]; 9.59 °C in assay [4]; 2.41 °C in assay [5]; 2.45 °C in assay [6]. In addition, in assay [7], the ΔTm is -3.6 °C.
Take `CCCn1cc(-c2cc(C3C(=O)N(CC)c4ccc(C(F)(F)F)cc4N(c4ccccc4)C3=O)cc(OC)c2O)cn1` (centres undefined): the ΔTm in assay [1] is -0.36 °C; in assay [2] it was 1.16 °C; in assay [3] it was 0.47 °C; in assay [4] it was -1.32 °C; in assay [5], -7.84 °C; in assay [6] it was 0.54 °C. Also, the ΔTm in assay [7] was determined as 0.28 °C.
In the case of `C[C@]12CC[C@@H]3c4ccc(C(N)=O)cc4CC[C@H]3[C@@H]1CC=C2c1cncc(F)c1`, the ΔTm in assay [1] was 0.15 °C; in assay [2], -0.32 °C; in assay [3], -4.77 °C; in assay [4] it was 0 °C; in assay [5] it was 0.35 °C; in assay [6] it was 2.37 °C. Besides, the ΔTm in assay [7] came out at 0.2 °C.
Consider `CCN(CC)CCO[C@H]1CC[C@@]2(C)C(=CC[C@@H]3[C@@H]2CC[C@]2(C)C(=O)CC[C@@H]32)C1`, for which the shift in melting temperature (ΔTm) in assay [1] is 0.26 °C; in assay [2], 0.63 °C; in assay [3], -0.08 °C; in assay [4] it was -0.11 °C; in assay [5], 0.35 °C; in assay [6], -0.37 °C. Besides, the ΔTm in assay [7] was -0.77 °C.
Consider `N[C@H](C(=O)O)[C@@H]1CC(Cl)=NO1`, for which the thermal shift (ΔTm) is -0.08 °C in assay [1]; 0.85 °C in assay [2]; 0.22 °C in assay [3]; 0.23 °C in assay [4]; 0.14 °C in assay [5]; -0.37 °C in assay [6]. The ΔTm in assay [7] is -0.82 °C.
For the molecule `Cc1nnc2n1-c1sc3c(c1C(c1ccccc1Cl)=NC2)C[C@H](C(=O)N1CCOCC1)C3`, the ΔTm in assay [1] was 0.62 °C; in assay [2], 0.85 °C; in assay [3] it was 0.25 °C; in assay [4] it was 0.26 °C; in assay [5] it was 0.42 °C; in assay [6], -0.08 °C. Further, the ΔTm in assay [7] was -0.99 °C.
For the molecule `Cc1cc(Cl)ccc1S(=O)(=O)NC[C@H]1C2CCC(CC2)[C@@H]1/C=C\CCCC(=O)O`, the ΔTm in assay [1] is -0.05 °C; in assay [2], -0.53 °C; in assay [3] it was -0.27 °C; in assay [4] it was -1.54 °C; in assay [5], 0.13 °C; in assay [6] it was -0.34 °C. For the same molecule, the ΔTm in assay [7] was -0.51 °C.
With `COc1ccc(-n2nc(C(F)(F)F)cc2-c2ccc(Cl)cc2)cc1`, the ΔTm was 0.2 °C in assay [1]; 1.23 °C in assay [2]; 0.03 °C in assay [3]; -0.24 °C in assay [4]; 0.69 °C in assay [5]; -0.08 °C in assay [6]. For the same molecule, the ΔTm in assay [7] was -0.34 °C.
Consider `COP(=O)(CCC(N)C(=O)O)Oc1cccc(CC(=O)O)c1` (centres undefined), for which the ΔTm in assay [1] is -0.06 °C; in assay [2] it was 0.07 °C; in assay [3] it was 0.36 °C; in assay [4], -0.02 °C; in assay [5], 0.13 °C; in assay [6] it was -0.17 °C. The ΔTm in assay [7] amounted to 0.32 °C.
As for `C[C@H](CCC(=O)O)[C@H]1CC[C@H]2[C@@H]3[C@@H](O)C[C@@H]4C[C@H](O)CC[C@]4(C)[C@H]3CC[C@]12C`, the ΔTm was 0.07 °C in assay [1]; 0.52 °C in assay [2]; 0.77 °C in assay [3]; -0.56 °C in assay [4]; 0.29 °C in assay [5]; -1.74 °C in assay [6]. For the same molecule, the ΔTm in assay [7] was -2.12 °C.
Consider `CCC(=O)O[C@@H](OP(=O)(CCCCc1ccccc1)CC(=O)N1C[C@H](C2CCCCC2)C[C@H]1C(=O)O)C(C)C` (some centres undefined), for which the ΔTm is 0.01 °C in assay [1]; 0.46 °C in assay [2]; -0.25 °C in assay [3]; -0.61 °C in assay [4]; 0.22 °C in assay [5]; -1.22 °C in assay [6]. For the same molecule, the ΔTm in assay [7] is -3.14 °C.
Turning to `CS(=O)(=O)c1ccc(-c2cnc(N)c(C(=O)Nc3ccccc3)n2)cc1`, the ΔTm is 0.67 °C in assay [1]; 0.23 °C in assay [2]; -0.19 °C in assay [3]; 3.54 °C in assay [4]; 0.38 °C in assay [5]; 0.45 °C in assay [6]. Moreover, the ΔTm in assay [7] is -1.74 °C.
Take `OCC1OC(n2cnc3cc(Cl)c(Cl)cc32)C(O)C1O` (centres undefined): the ΔTm in assay [1] was 0.32 °C; in assay [3], 1.91 °C; in assay [4], 0.18 °C; in assay [5], 0.27 °C; in assay [6], 0.42 °C; in assay [7] it was -1.91 °C.
As for `C=CC(=O)Nc1cc(-c2nn(C3CCC(N4CCN(C(C)=O)CC4)CC3)c3ncnc(N)c23)ccc1Oc1ccccc1` (centres undefined), the ΔTm is 0.84 °C in assay [1]; 0.18 °C in assay [2]; 0.89 °C in assay [3]; -1.12 °C in assay [4]; 0.34 °C in assay [5]; 4.07 °C in assay [6]. In addition, the ΔTm in assay [7] was -1.68 °C.
`CCOP(=O)(OCC)C(=Cc1cc(C(C)(C)C)c(O)c(C(C)(C)C)c1)P(=O)(OCC)OCC`: the ΔTm in assay [1] was -0.09 °C; in assay [2], 0.15 °C; in assay [3] it was 0.17 °C; in assay [4], -0.29 °C; in assay [5] it was 0.15 °C; in assay [6], -1.17 °C. For the same molecule, the ΔTm in assay [7] was -3.9 °C.
As to `CNC(=O)c1cc(C(=O)NC2CC2)cn(Cc2ccccc2)c1=O`, the ΔTm in assay [1] is 0.07 °C; in assay [2], 0.96 °C; in assay [3], -0.04 °C; in assay [4], -0.41 °C; in assay [5], 0.38 °C; in assay [6], -0.78 °C. Moreover, in assay [7], the ΔTm is -0.29 °C.
